The values that follow come from PubChem BioAssay (EPA / NIEHS).

Inconclusive results are not listed. Active and inactive are the calls of the source. How the source made its calls, unless noted: active means hit-call score of the fitted dose curve at least 0.9, where 1 is the maximum; inactive means score below 0.9.

Assay [1] has as its target Paired box protein Pax-6 (Homo sapiens) (UniProt P26367). Briefly: ATG_Pax6_CIS: Attagene CIS-FACTORIAL HepG2 Assay for human Paired Box 6 (PAX6) (AID 2282956). The settings on record: HepG2 CIS-FACTORIAL PAX6 reporter transcription, RNA readout; actives raise or lower the signal. In a few lines: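 HepG2 cells transiently transfected with cis-promoter-driven multiplexed reporter units sensing endogenous transcription factor activity; 24 h chemical exposure. Reporter mRNA quantified by RT-PCR, 6-FAM labelling, HpaI digestion and capillary electrophoresis; bidirectional fit versus DMSO baseline.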

Assay [2] can be described thus: ATG_PXRE_CIS: Attagene CIS-FACTORIAL HepG2 Assay for human Pregnane X Receptor Element (PXRE) (AID 2282957). The settings on record: HepG2 Attagene CIS-FACTORIAL PXRE reporter, mRNA; actives raise or lower the signal. In short, it runs like this:
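Transfect HepG2 with MRTUs (cis promoter elements); dose chemical, incubate 24 h; isolate RNA, RT with oligo(dT), PCR, 6-FAM label, HpaI cut, CE. Gain/loss fit vs DMSO.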

A short description of assay [3]: ATG_PPRE_CIS: Attagene CIS-FACTORIAL HepG2 Assay for human Peroxisome Proliferator-activated Response Element (PPRE) (AID 2282958). The settings on record: HepG2 PPRE cis-element reporter, Attagene transcription factor profiling; actives raise or lower the signal. In short, it runs like this: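 In this cell-based multiplex, a PPRE cis element drives a reporter sequence in transiently transfected HepG2 cells. Following 24 h treatment, labeled cDNA amplicons are sized and quantified by capillary electrophoresis, with DMSO defining baseline.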

Assay [4] concerns the target Transcription factor Sp1 (Homo sapiens) (UniProt P08047). Nature of the assay: ATG_Sp1_CIS: Attagene CIS-FACTORIAL HepG2 Assay for human Specificity Protein 1 (Sp1) (AID 2282961). The settings on record: HepG2 Sp1 cis-reporter transcription, actives raise or lower the signal. In short, it runs like this: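 Cells: HepG2, transiently transfected with cis-regulated multiplexed reporters. Exposure: 24 h. Detection: reporter transcripts amplified, fluorescently labeled, restriction-digested and sized by capillary electrophoresis. Analysis: bidirectional fit relative to DMSO.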

Assay [5] can be described thus: ATG_SREBP_CIS: Attagene CIS-FACTORIAL HepG2 Assay for human Sterol Regulatory Element Binding (SREBP) (AID 2282962). The following applies: HepG2 Attagene cis-factorial SREBP reporter, mRNA; actives raise or lower the signal. In short, it runs like this: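 HepG2 cells transiently transfected with multiplexed cis-promoter reporter units sensing endogenous transcription factors; reporter mRNA measured 24 h after dosing by RT-PCR, 6-FAM labeling, HpaI digestion and capillary electrophoresis. Bidirectional fit versus DMSO.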

Assay [6] addresses Signal transducer and activator of transcription 3 (Homo sapiens) (UniProt P40763). Briefly: ATG_STAT3_CIS: Attagene CIS-FACTORIAL HepG2 Assay for human Signal Transducer and Activator of Transcription 3 (STAT3) (AID 2282963). The following applies: HepG2, Attagene cis-factorial STAT3 reporter transcription; actives raise or lower the signal. In short, it runs like this: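 After a 24 h compound incubation, total RNA from MRTU-transfected HepG2 cells was converted to cDNA and reporter sequences PCR-amplified, labelled and profiled by capillary electrophoresis. Gain and loss of signal were referenced to DMSO.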

Assay [7] in a line: ATG_TA_CIS: Attagene CIS-FACTORIAL HepG2 Assay for human TA Basal Promoter (AID 2282964). The settings on record: HepG2 Attagene CIS-factorial TA basal promoter reporter; actives raise or lower the signal. In short, it runs like this: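 Steps: transfect HepG2 with MRTUs; dose 24 h; isolate RNA, DNase-treat, reverse-transcribe; PCR and FAM-label reporter cDNA; digest with HpaI 2h at 37 C; run capillary electrophoresis. Activity fitted both directions against DMSO.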

Assay [8] in a line: ATG_TCF_b_cat_CIS: Attagene CIS-FACTORIAL HepG2 Assay for human T-Cell-Factor with beta-catenin (TCF/b-cat) (AID 2282965). The settings on record: HepG2 TCF/beta-catenin cis-reporter transcription, actives raise or lower the signal. In a few lines: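 Measured: reporter mRNA in HepG2 transiently transfected with cis-promoter reporter units, 24 h after chemical addition. Fitting was bidirectional, DMSO as negative control.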

A short description of assay [9]: ATG_TAL_CIS: Attagene CIS-FACTORIAL HepG2 Assay for human TAL Basal Promoter (AID 2282966).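 Further: background control endpoint measuring basal TAL promoter reporter mRNA not a specific factor.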 The settings on record: HepG2 Attagene cis-factorial TAL promoter reporter; actives raise or lower the signal. In short, it runs like this:
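Fluorescence of labelled reporter cDNA fragments, resolved by capillary electrophoresis, gave the readout. Human HepG2 liver cells carried transiently transfected cis-element reporter units and were treated for 24 hours; activity was fitted bidirectionally against DMSO.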

A short description of assay [10]: ATG_TGFb_CIS: Attagene CIS-FACTORIAL HepG2 Assay for human Transforming Growth Factor (TGF) (AID 2282967). The following applies: HepG2 Attagene CIS TGFb reporter, mRNA transcription; actives raise or lower the signal. In short, it runs like this: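 Cells were dosed for 24 hours, after which total RNA was reverse-transcribed and reporter sequences amplified, labeled and sized by capillary electrophoresis. Activity was fitted in both directions against DMSO.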

Assay [11] in a line: ATG_VDRE_CIS: Attagene CIS-FACTORIAL HepG2 Assay for human Vitamin D Receptor Element (VDRE) (AID 2282968). The following applies: HepG2 VDRE cis-reporter transcription, actives raise or lower the signal. In short, it runs like this:
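In transiently transfected HepG2 liver cells, gain or loss of reporter mRNA after 24 h exposure is scored relative to DMSO, using fluorescence detection by capillary electrophoresis of RT-PCR products.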

Assay [12] can be described thus: ATG_M_19_TRANS: Attagene TRANS-FACTORIAL HepG2 Assay for M19 Transcription Factor (Internal Marker) (AID 2282974; active means hit-call score of the fitted dose curve at least 0.9, where 1 is the maximum). The following applies: HepG2 Attagene TRANS-FACTORIAL M19 internal marker reporter. In a few lines: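 Reporter mRNA induction was measured in transfected HepG2 cells 24 h after dosing. Endpoint fitted upward relative to DMSO and serves as a background control within the multiplexed TRANS panel.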

The target in assay [13] is Glucocorticoid receptor (Homo sapiens) (UniProt P04150). Briefly: ATG_GR_TRANS: Attagene TRANS-FACTORIAL HepG2 Assay for human Glucocorticoid Receptor (GR) (AID 2282978; active means hit-call score of the fitted dose curve at least 0.9, where 1 is the maximum;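 further: activators score as hits since higher reporter transcript over DMSO is fitted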). The following applies: HepG2 Attagene TRANS GR reporter, mRNA transcription. In a few lines: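 Reporter transcript levels, detected by fluorescence after RT-PCR and capillary electrophoresis, served as the endpoint. HepG2 cells bearing transfected GAL4-UAS reporters responsive to NR-GAL4 chimeras were incubated with compound 24 h; DMSO defined baseline.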
Glucocorticoid receptor (Homo sapiens), sequence (P04150 whole entry, looked up, the tested form may be a part): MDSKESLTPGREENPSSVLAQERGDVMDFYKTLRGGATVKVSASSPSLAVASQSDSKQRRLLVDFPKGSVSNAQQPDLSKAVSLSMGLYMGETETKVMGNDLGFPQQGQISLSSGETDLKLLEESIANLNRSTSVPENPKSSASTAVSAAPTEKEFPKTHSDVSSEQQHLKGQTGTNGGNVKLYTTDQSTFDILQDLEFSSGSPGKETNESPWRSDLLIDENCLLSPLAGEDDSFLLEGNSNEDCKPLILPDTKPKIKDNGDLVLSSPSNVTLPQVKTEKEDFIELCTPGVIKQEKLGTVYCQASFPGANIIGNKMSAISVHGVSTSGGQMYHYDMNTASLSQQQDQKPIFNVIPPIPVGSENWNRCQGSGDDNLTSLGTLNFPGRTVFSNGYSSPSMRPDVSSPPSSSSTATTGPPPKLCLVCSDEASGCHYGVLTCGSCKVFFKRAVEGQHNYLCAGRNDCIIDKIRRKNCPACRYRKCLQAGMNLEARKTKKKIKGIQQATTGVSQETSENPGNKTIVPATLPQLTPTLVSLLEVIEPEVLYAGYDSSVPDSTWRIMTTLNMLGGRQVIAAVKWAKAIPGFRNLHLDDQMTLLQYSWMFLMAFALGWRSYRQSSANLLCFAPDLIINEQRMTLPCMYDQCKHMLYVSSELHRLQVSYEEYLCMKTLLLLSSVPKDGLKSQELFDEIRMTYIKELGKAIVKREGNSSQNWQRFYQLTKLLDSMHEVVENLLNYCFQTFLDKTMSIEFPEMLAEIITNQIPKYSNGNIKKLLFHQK

The nature of assay [14]: ATG_RORE_CIS: Attagene CIS-FACTORIAL HepG2 Assay for human RAR-related Orphan Receptor Element (RORE) (AID 2282959). The settings on record: HepG2 Attagene cis-factorial RORE reporter, mRNA; actives raise or lower the signal. In short, it runs like this:
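Endogenous factor activity at a cis response element is read as reporter transcript levels in HepG2 cells, 24 h post-dose. Transcripts are quantified by RT-PCR with capillary electrophoresis, and data fitted in both directions against DMSO.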

The target of assay [15] is X-box-binding protein 1 (Homo sapiens) (UniProt P17861). Nature of the assay: ATG_Xbp1_CIS: Attagene CIS-FACTORIAL HepG2 Assay for human X-box Binding Protein 1 (XBP1) (AID 2282972). The settings on record: HepG2 XBP1 cis-element reporter, Attagene multiplex; actives raise or lower the signal. In a few lines: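 HepG2 cells transiently transfected with multiple cis-element reporter units report endogenous TF activity; 24 h exposure, then reporter mRNA measured by RT-PCR, 6-FAM labelling, HpaI digestion and capillary electrophoresis. Bidirectional fitting versus DMSO.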
X-box-binding protein 1 (Homo sapiens), sequence (P17861 whole entry, looked up): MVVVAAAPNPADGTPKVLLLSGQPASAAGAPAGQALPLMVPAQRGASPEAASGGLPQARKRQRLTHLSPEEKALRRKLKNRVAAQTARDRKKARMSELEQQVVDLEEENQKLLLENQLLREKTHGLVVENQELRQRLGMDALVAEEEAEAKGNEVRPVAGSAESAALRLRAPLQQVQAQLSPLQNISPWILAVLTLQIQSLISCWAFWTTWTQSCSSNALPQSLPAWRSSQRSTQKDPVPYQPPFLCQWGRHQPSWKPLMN

A short description of assay [16]: ATG_GAL4_TRANS: Attagene TRANS-FACTORIAL HepG2 Assay for GAL4 (Internal Marker) (AID 2282976; active means hit-call score of the fitted dose curve at least 0.9, where 1 is the maximum). The settings on record: HepG2 Attagene TRANS GAL4 internal marker reporter. In short, it runs like this:
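First, HepG2 cells were transfected with reporter units under GAL4-UAS control. Next, they were treated with chemical for 24 h. Finally, RNA was reverse-transcribed, PCR-amplified, FAM-labelled and resolved by capillary electrophoresis, with induction scored against DMSO.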

Assay [17] concerns the target Steroid hormone receptor ERR1 (Homo sapiens) (UniProt P11474). Nature of the assay: ATG_ERRa_TRANS: Attagene TRANS-FACTORIAL HepG2 Assay for human Estrogen-Related Receptor alpha (ERRa) (AID 2282971; active means hit-call score of the fitted dose curve at least 0.9, where 1 is the maximum). The settings on record: HepG2 Attagene TRANS reporter, ERRa transactivation. In a few lines:
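Reporter transcript induction was quantified by RT-PCR and capillary electrophoresis of FAM-labelled, HpaI-cut products after 24 h treatment of HepG2 cells carrying transiently transfected GAL4-UAS reporter units and an exogenous ERRa-Gal4 fusion; activity scored as increase over DMSO.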

A short description of assay [18]: ATG_Sox_CIS: Attagene CIS-FACTORIAL HepG2 Assay for human SRY-box transcription factor (SOX) (AID 2282960). The settings on record: HepG2 Attagene cis-factorial SOX reporter, mRNA; actives raise or lower the signal. In a few lines:
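Measures mRNA induction of a SOX1-associated reporter in HepG2 after 24 h dosing. Fluorescently labelled RT-PCR fragments are separated by capillary electrophoresis, and gain or loss relative to DMSO control is fitted.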

Assay [19] deals with Nuclear receptor subfamily 1 group I member 3 (Homo sapiens) (UniProt Q14994). Briefly: ATG_CAR_TRANS: Attagene TRANS-FACTORIAL HepG2 Assay for human Constitutive Androstane Receptor (CAR) (AID 2282969; active means hit-call score of the fitted dose curve at least 0.9, where 1 is the maximum;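 further: activators raise reporter mRNA above DMSO so AC50 marks induction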). The settings on record: HepG2 Attagene TRANS-FACTORIAL CAR reporter. In a few lines:
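Readout is reporter mRNA induction, quantified by fluorescent primer extension and capillary electrophoresis after RT-PCR. Cells were HepG2 transiently carrying chimeric NR-Gal4 constructs with GAL4-UAS reporters, treated for 24 h; activity scored upward from DMSO.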

Transcription factor Sp1 (Homo sapiens), sequence (P08047 whole entry, looked up): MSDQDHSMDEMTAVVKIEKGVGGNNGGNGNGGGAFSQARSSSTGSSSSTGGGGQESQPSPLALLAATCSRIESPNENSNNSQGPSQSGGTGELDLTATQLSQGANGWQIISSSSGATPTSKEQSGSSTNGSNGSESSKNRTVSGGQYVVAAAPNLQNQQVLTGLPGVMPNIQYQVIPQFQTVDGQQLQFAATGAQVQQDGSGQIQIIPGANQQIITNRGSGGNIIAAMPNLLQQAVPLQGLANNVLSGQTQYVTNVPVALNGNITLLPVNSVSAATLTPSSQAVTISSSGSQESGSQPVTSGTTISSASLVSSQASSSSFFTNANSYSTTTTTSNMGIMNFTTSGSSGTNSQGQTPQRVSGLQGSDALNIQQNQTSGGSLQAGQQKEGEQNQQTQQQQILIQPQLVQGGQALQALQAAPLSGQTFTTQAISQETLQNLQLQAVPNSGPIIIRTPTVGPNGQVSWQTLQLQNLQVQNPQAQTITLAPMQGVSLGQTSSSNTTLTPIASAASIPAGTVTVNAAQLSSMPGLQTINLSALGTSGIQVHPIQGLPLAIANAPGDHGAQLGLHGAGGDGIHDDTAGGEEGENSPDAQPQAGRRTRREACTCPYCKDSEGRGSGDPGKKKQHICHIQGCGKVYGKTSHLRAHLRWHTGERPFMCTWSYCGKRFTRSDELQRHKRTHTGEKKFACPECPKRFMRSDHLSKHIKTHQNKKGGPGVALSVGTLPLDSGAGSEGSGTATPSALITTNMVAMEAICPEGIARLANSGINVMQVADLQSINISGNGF
Signal transducer and activator of transcription 3 (Homo sapiens), sequence (P40763 whole entry, looked up): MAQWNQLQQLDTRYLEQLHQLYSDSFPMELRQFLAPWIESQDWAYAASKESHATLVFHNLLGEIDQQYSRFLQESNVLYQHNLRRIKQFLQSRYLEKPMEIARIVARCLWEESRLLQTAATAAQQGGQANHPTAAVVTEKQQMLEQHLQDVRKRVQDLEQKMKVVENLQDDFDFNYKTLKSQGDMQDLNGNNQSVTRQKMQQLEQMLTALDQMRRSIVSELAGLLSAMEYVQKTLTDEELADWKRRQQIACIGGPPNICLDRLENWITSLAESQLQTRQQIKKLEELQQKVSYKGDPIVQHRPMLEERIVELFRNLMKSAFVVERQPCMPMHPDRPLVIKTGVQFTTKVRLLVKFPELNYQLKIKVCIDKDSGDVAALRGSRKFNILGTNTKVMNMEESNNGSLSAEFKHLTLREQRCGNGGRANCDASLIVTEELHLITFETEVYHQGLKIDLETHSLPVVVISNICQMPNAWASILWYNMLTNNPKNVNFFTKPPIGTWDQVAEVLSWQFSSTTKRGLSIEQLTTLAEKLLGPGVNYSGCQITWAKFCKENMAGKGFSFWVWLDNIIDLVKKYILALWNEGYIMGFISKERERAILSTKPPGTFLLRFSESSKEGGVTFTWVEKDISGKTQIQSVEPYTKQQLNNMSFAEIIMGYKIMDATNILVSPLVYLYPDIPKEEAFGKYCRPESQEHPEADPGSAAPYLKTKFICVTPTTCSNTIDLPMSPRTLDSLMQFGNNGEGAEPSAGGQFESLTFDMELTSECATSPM
Paired box protein Pax-6 (Homo sapiens), sequence (P26367 whole entry, looked up): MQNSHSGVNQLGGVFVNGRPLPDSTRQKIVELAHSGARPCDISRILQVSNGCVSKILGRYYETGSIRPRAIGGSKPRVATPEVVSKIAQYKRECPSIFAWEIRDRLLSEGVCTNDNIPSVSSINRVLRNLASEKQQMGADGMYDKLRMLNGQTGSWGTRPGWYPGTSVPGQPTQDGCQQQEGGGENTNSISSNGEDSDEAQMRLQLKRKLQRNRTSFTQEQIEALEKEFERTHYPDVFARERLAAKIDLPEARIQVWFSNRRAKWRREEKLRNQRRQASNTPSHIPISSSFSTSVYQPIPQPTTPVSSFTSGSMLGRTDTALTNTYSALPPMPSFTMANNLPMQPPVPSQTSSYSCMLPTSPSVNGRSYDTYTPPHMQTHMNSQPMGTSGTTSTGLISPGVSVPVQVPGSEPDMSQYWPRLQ
Nuclear receptor subfamily 1 group I member 3 (Homo sapiens), sequence (Q14994 whole entry, looked up, the tested form may be a part): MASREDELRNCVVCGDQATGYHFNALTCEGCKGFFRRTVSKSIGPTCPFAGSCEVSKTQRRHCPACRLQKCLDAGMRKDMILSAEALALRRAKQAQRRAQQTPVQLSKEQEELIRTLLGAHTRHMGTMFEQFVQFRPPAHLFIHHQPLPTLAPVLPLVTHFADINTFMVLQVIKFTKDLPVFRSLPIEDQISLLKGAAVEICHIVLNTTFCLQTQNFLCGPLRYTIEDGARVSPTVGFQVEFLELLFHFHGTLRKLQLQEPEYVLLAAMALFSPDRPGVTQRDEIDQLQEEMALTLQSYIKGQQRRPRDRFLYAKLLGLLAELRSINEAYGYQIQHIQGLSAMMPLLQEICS
Steroid hormone receptor ERR1 (Homo sapiens), sequence (P11474 whole entry, looked up, the tested form may be a part): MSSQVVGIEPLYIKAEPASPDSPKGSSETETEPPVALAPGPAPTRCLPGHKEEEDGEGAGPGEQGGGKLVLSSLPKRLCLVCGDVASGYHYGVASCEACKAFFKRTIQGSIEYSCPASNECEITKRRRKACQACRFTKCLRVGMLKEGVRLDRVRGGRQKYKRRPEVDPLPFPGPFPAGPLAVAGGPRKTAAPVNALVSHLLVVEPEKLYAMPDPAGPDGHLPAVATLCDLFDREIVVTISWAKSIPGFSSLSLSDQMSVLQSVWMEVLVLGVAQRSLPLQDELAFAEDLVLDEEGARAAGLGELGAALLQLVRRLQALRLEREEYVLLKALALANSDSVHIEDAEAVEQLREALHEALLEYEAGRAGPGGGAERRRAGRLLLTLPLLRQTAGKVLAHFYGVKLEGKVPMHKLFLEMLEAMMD

Consider `CC(C)c1cccc(C(C)C)c1N1C(=O)c2ccc(O)cc2C1=O`, for which the AC50 (in general, the midpoint of the concentration-response curve, whichever way the signal moves) in assay [1] was 76.9 µM (active); in assay [3], 26.9 µM (active); in assay [4], 74.2 µM (active); in [5] it was 100 µM (active); in [8], 100 µM (active); in assay [11] it was 33.9 µM (active). The result in [2], in [6], in [7], in assay [9], in assay [10] and in assay [12] was inactive. In addition, in [13], the call was inactive.
As to `COCCOCCOCCOC`, the molecule was called inactive in assay [1], in [2], in assay [14], in assay [4], in [5] and in assay [6]. Also, the outcome in assay [7], in assay [8], in assay [9], in [10], in assay [11] and in assay [15] was inactive. Moreover, the call in assay [12], in assay [16] and in [13] was inactive.
For `CC[C@H]1OC(=O)[C@H](C)[C@@H](O[C@H]2C[C@@](C)(OC)[C@@H](O)[C@H](C)O2)[C@H](C)[C@@H](O[C@@H]2O[C@H](C)C[C@H](N(C)C)[C@H]2O)[C@](C)(O)C[C@@H](C)C(=O)[C@H](C)[C@@H](O)[C@]1(C)O`, the molecule was classed as inactive in assay [1], in assay [2], in assay [14], in assay [4], in assay [5] and in [6]. Besides, the call in assay [7], in assay [8], in assay [9], in [10] and in assay [11] was inactive.
For `O=C(CCCCCCCCc1cccnc1)N1CCC(C=C(c2ccccc2)c2ccccc2)CC1`, the half-maximal activity concentration (AC50) in assay [1] is 9.32 µM (active); in assay [2], 0.438 µM (active); in assay [3], 1.07 µM (active); in [4], 8.56 µM (active); in assay [5], 8.12 µM (active); in [6], 19.5 µM (active). The AC50 in assay [7] was 16.1 µM (active); in [8], 8.08 µM (active); in assay [11], 1.85 µM (active); in [13], 100 µM (active). Besides, the outcome in assay [9], in assay [10] and in [17] was inactive.
For the molecule `C[C@](N)(Cc1ccc(O)c(O)c1)C(=O)O`, the outcome in assay [1], in assay [2], in [18], in [4], in [5] and in assay [6] was inactive. Further, the result in assay [7], in [8], in assay [9], in assay [10], in assay [11] and in assay [19] was inactive. In assay [15], the call was inactive.
